HCV inh – inhibitors of hepatitis C virus infection; Huh7.5.1 HCVcc-Cre infection, luciferase reporter, 44 h; Potency, µM (top dose mostly 41.8 µM), inactives show at the top dose activity change, negative = inhibition, hits mostly inhibitors; hit rate 3.4% among 340,000; AID 651820; note: potency is the fitted concentration of half-maximal effect
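Luciferase read-out (15 sec integration) after a 15 min room-temperature substrate step quantifies HCVcc-Cre infection. Cells, 1,000 per well, had compound added 4 h post-plating, then virus at ~0.5 moi, and were cultured 44 h.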
Lassa entry inh – Lassa virus entry inhibition; Lassa virus pseudotype entry inhibition, cell reporter; AID 540256; hit rate 1.2% among 300,000; Potency, µM (titrated, usually from 37.9 µM), inactives show at the highest dose activity change, negative = inhibition, hits mostly inhibitors; calls by dose curve; tested in HEK293 cells; note: potency is the fitted concentration of half-maximal effect; nearly all actives have a fitted effect of over 50% in size
Pf growth 96h – inhibits malaria parasite growth, 96 h; Potency, µM (series often up to 28.7 µM), for inactives: at the highest dose activity change, negative = inhibition, actives largely listed as inhibitors; P. falciparum luciferase reporter growth, 96 h; hit rate 6.9% among 320,000; note: potency is the fitted concentration of half-maximal effect
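Delayed-death screen, second-generation endpoint: infected erythrocytes, 2% hematocrit, 0.05% parasitemia final; 96 hours at 37 C, 5% CO2; luciferase detection reagent; luminescence decrease equals reduced growth.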
Marburg entry inh – blocks Marburg virus binding to or entry into cells; Marburg virus pseudotyped entry inhibition, cell reporter; Potency, µM (doses to about 37.8 µM), for inactives: at the top dose activity change, negative = inhibition, actives largely listed as inhibitors; hit rate 1.8% among 300,000; calls by dose curve; tested in HEK293 cells; note: potency is the fitted concentration of half-maximal effect
HCMV antiviral – inhibitors of human cytomegalovirus. hit rate 4.5% among 410,000. HFF cells, HCMV-luciferase reporter, 72 h; hits give low values. activity change, negative = inhibition, % at 57.5 µM. AID 1259415; in the data active = activity change below about -60%; inconclusive = no clear call, values can overlap the other calls; inactive = above about -39%
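Compounds were evaluated in HFFs infected with an HCMV luciferase reporter virus (MOI 1 PFU/cell). Luciferase in lysates collected 72 h post infection served as the replication measure.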
Pf growth 48h – P. falciparum growth inhibition at 48 hours (one generation); P. falciparum luciferase growth in erythrocytes, 48 h; Potency, µM (top dose mostly 28.7 µM), inactives show at the top dose activity change, negative = inhibition, most hits filed as inhibitors; hit rate 5.9% among 310,000; note: potency is the fitted concentration of half-maximal effect
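Firefly luciferase activity from engineered P. falciparum reports growth; inhibitors lower the luminescent signal. Cultures contained 2% hematocrit erythrocytes at 0.1% final parasitemia.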
Starred values were filed as active, the others as inactive; ? = inconclusive; . = not tested or not shown; [ ] = another dose, or the depositor's remark. Most compounds without a hit are left out; they make up all but 14% or so of the library. Unless noted, calls come from the whole dose curve; as a rule, active = well fitted inhibition curve with a large enough effect; inconclusive = small, poorly fitted or top-dose-only effect, or another doubt; inactive = no such curve, though single readings can be large or run the other way. % is set by controls: 0 for no effect and ±100 for the full control effect.

SMILES	HCV inh	Lassa entry inh	Pf growth 96h	Marburg entry inh	HCMV antiviral	Pf growth 48h
O=C(CNS(=O)(=O)c1ccc(Br)s1)Nc1ccc2c(c1)OCCO2	-17%	5%	13µM*	?	19	?
CC(=O)NCC1CCCN(Cc2cn(-c3ccccc3)nc2-c2ccc3c(c2)OCO3)C1 (stereo not drawn)	-10%	2%	13µM*	-3%	-28	-30%
O=C(c1ccc(Br)c([N+](=O)[O-])c1)N1CCN(Cc2ccccc2)CC1	-14%	.	-19%	.	15	3%
Cc1cc(Cl)ccc1-n1c(CCC(=O)O)ccc1-c1cccs1	.	5%[46.1 µM]	.	22%[46.1 µM]	10	.
CCN(CC)CC(=O)Nc1ccc(-c2nc3cc(NC(=O)CN(CC)CC)ccc3o2)cc1	-24%	11%	-3%	0.71µM*	140	2.6µM*
O=C(c1ccc(Oc2ccc([N+](=O)[O-])cc2Cl)cc1)N1CCCC1	-14%	-17%	8%	-14%[46.1 µM]	?	?
O=C(c1ccc([N+](=O)[O-])cc1)N1CCC(Cc2ccccc2)CC1	21%	.	?	-13%[46.1 µM]	-6	-3%
CN(C)c1ccc(C=Cc2nccc3ccccc23)cc1	.	.	.	.	8	.
NNC(=O)c1cc(-c2ccccc2)sc1N	-9%	.	?	.	-24	9.3µM*
Nc1nnnn1/N=C/c1cccc(Oc2ccccc2)c1	3%	0%	7.4µM*	-1%	69	42%
Cc1ccc(-c2ocnc2C(=O)Nc2nc(C)cs2)cc1	23%	-3%	-86%	-6%	59	113%
N#Cc1cc2c(nc1SCC(N)=O)CCCCC2	-10%	-25%	135%	-6%	49	.
COc1ccccc1-c1c(C)nn2c(N3CCN(c4ccc(F)cc4)CC3)cc(C)nc12	.	5%[46.1 µM]	.	.	-15	.
Cc1ccccc1C(=O)O/N=C(\N)Cc1cccs1	?	9%[46.1 µM]	?	?	-62*	?
Cc1ccc(C)c(N2CCN(C(=O)CCCOc3cc(=O)n(C)c4ccccc34)CC2)c1	10µM*	?	.	?	56	?
COc1cc(NC(=O)C(CCS(C)(=O)=O)N2Cc3ccccc3C2=O)cc(OC)c1OC (stereo not drawn)	.	9%[46.1 µM]	.	.	-6	.
O=C1C(n2ccc3ccccc32)c2ccccc2N1Cc1ccc(C(F)(F)F)cc1 (stereo not drawn)	.	.	.	.	21	.
CCOc1ccc(C(O)(c2ccccc2OC)C(CN2CCCC2)c2ccccc2)cc1 (stereo not drawn)	-10%	.	136%	.	?	?
CC1=NNC(=O)/C1=C\c1cn(-c2ccccc2)nc1-c1ccc(F)cc1	4.5µM*	?	54%	8.9µM*	.	5.2µM*
CCCN1CCN(CCCNC(=O)c2ccc3nc(N4CCC(C)CC4)sc3c2)CC1	11µM*	.	?	.	-25	4%
CC1(C(=O)NS(=O)(=O)c2cccc(OC(F)F)c2)CCN1C(=O)Cc1cccs1 (stereo not drawn)	.	.	.	.	-15	.
CCC(C(=O)NCCCN(CC)CC)n1ncn2c(cc3occc32)c1=O (stereo not drawn)	.	.	.	-26%[46.1 µM]	-32	.
CCc1ccccc1S(=O)(=O)Cc1ccc(C(=O)N2CCN(c3ccccn3)CC2)o1	?	.	9.3µM*	2%	12	.
CCN(CC)CCNC(=O)c1cc2c(s1)-c1ccccc1SC2	11µM*	.	311%	.	-72*	0%
COc1ccc(S(=O)(=O)N2CCCC(C(=O)Nc3cccc(C(C)=O)c3)C2)cc1 (stereo not drawn)	?	5%	52%	?	-66*	?
SMILES	HCV inh	Lassa entry inh	Pf growth 96h	Marburg entry inh	HCMV antiviral	Pf growth 48h
CCc1ccc(/C=N/NC(=O)c2cc(-c3ccccc3OC)nc3ccccc23)s1	-22%	?	2.6µM*	?	44	.
O=C(CN1C(=O)C(=O)N(C2CCCC2)C1=O)Nc1ccccc1OC(F)F	9%	.	.	.	-8	.
CCN(Cc1ccccc1)C(=O)CSc1nc(C)cc(C)c1C#N	10µM*	-19%	10µM*	1%	?	?
Cc1cc(C)nc(NC(=S)NC(=O)c2ccccc2)n1	3%	21%	0.93µM*	7%	-3	15%
CCOC(=O)c1cc(C#N)c(Oc2ccc(F)cc2)nc1-c1ccccc1	?	?	34%	?	-16	?
CN(Cc1ccccc1)c1ncc(C=O)s1	10%	-21%[46.1 µM]	18%	?	-63*	59%
COCCCNC(=O)c1ccc(N2CCOCC2)c(NS(=O)(=O)c2ccc(OC)cc2)c1	0%	3%	.	4%	3	-14%
Cc1ccc(CCNC(=O)CCCn2c(=O)c3cccn3c3ccc(F)cc32)cc1	.	19%[46.1 µM]	.	.	-22	.
O=C1NC[C@H](CC2CCCCC2)N(CCc2cc(C(F)(F)F)cc(C(F)(F)F)c2)C1=O	.	.	.	.	53	.
O=C(Nc1ccon1)c1nc[nH]c1C(=O)N1CCN(c2ccccc2)CC1	19%	.	.	.	13	.
O=C(CCCN1C(=O)/C(=C\c2ccccc2)SC1=S)N1CCOCC1	?	-14%	.	?	-99*	.
Cc1ccc(S(=O)(=O)N(C(=O)c2ccncc2)c2ccc(OC(=O)c3ccncc3)cc2)cc1	4%	-18%	?	-33%	-68*	15%
Cc1ccc(N2CC(C(=O)OCC(=O)NNC(=O)c3ccccc3)CC2=O)cc1 (stereo not drawn)	0%	-1%	11%	10%	-13	7%
Cc1nc2c(-c3ccc(F)cc3)c(C)nn2c(C)c1CCC(=O)N1CCOCC1	-2%	.	?	8%	46	.
COc1ccc(S(=O)(=O)N2CCCCCC2)cc1C(=O)NCc1ccco1	7%	-19%[46.1 µM]	.	-9%[46.1 µM]	16	.
Cc1cccc(N2CCN(S(=O)(=O)c3cc(C(=O)Nc4ccc(Oc5ccccc5)cc4)ccc3F)CC2C)c1 (stereo not drawn)	.	?	.	.	-64*	.
Cc1cc(C)c(C#N)c(SCC(=O)NC(C)(C)C)n1	-12%	.	7.4µM*	.	2	.
O=C1C=C(c2ccccc2Oc2ccccc2)C[C@@H](c2ccc3c(c2)OCO3)C1	?	.	?	.	0	3.7µM*
CC(C)N(CCn1c(=S)[nH]c2ccccc2c1=O)C(C)C	-17%	-2%	2.9µM*	-1%[46.1 µM]	-15	.
Cc1ccc(Sc2ncnc3onc(C)c23)cc1	-16%	-4%	?	?	64	?
